For test [1], the target named is Tumor necrosis factor receptor superfamily member 10B (Homo sapiens) (UniProt O14763). The test can be described thus: viability loss of caspase-8 NB7 cells with TRAIL – with/without TRAIL, luminescence panel, confirmation (AID 651596). Conditions: NB7 neuroblastoma + caspase-8, TRAIL sensitization, NB7 Caspase-8, with TRAIL, mean of runs, at 10 µM, stronger effect = higher value.

Experiment in test [2]: as above
As to conditions: NB7 neuroblastoma + caspase-8, without TRAIL, NB7 Caspase-8, without TRAIL, mean of runs, at 10 µM.

Sequence of Tumor necrosis factor receptor superfamily member 10B (Homo sapiens) (O14763 whole entry, looked up): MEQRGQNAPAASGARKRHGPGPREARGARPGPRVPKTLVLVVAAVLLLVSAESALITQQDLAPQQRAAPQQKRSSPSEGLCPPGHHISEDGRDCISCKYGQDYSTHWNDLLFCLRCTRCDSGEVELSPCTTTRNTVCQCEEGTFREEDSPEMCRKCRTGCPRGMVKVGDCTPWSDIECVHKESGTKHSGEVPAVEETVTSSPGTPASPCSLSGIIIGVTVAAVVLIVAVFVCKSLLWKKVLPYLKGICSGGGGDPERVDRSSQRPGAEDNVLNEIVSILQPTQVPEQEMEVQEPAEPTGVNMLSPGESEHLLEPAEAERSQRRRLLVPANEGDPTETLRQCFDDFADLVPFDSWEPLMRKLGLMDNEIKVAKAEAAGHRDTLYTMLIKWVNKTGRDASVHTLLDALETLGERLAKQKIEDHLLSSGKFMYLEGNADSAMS

Consider `CC1(C)N=C(N)N=C(N)N1CCCCc1ccccc1`, for which the activity in test [1] is 63.6%; in test [2], 68.3%.

As for `Nc1nc(N)c2cc(S(=O)(=O)c3cccc(C(F)(F)F)c3)ccc2n1`, the activity in test [1] came to 60.4%; in test [2] it was 76.5%.

As to `CC(=O)c1c(C)[nH]c(C(=O)Nc2ccccn2)c1C`, the activity in test [1] and in test [2] was 31.1% in each case.

Turning to `O=C(CCl)N1c2ccccc2SCC1c1ccccc1` (centres undefined), the activity was 99.4% in test [1] and 98.9% in test [2].

`C(=N\Nc1nncc2ccccc12)/c1ccccc1`: the activity turned out to be 88.2% in test [1] and 87.7% in test [2].

`Cc1cccc(N2CCN(C(=S)Nc3ccc4nc(N5CCN(C)CC5)cc(C)c4c3)CC2)c1C`: the activity in test [1] amounted to 98%; in test [2], 99.2%.

In the case of `CC1CCc2cc(F)ccc2N1C(=O)CCl` (centres undefined), the activity is 99.3% in test [1] and 98.8% in test [2].

On to `Cc1ccc(-c2nc(-c3ccncc3)no2)c(Cl)c1`, for which the activity in test [1] was determined as 63%; in test [2], 57.1%.

For the molecule `Cc1ccc(NC(=O)CSc2ccc(-c3ccc4c(c3)OCO4)nn2)cc1F`, the activity is 39% in test [1] and 44.9% in test [2].

Consider `COc1ccc2sc(NC(=O)c3ccco3)nc2c1`, for which the activity is 68.9% in test [1] and 74.8% in test [2].

Take `COc1ccc(/C(N)=N/OC(=O)c2ccc3ccccc3c2)cc1OC`: the activity in test [1] was 99%; in test [2], 98%.

With `CC1(C)N=C(N)N=C(N)N1c1ccc(OCC(=O)N2CCOCC2)cc1`, the activity in test [1] worked out at 62.7%; in test [2], 87.2%.

In the case of `c1ccn2cc(-c3ccc4c(c3)OCCO4)nc2c1`, the activity amounted to 89% in test [1] and 86% in test [2].

Take `CCOC(=O)Cc1csc(NC(=S)NC(=O)c2ccc(C)cc2)n1`: the activity turned out to be 84.9% in test [1] and 84.6% in test [2].

Take `O=C(N/N=C\c1cccc(OC(=O)c2ccco2)c1)c1ccc2c(c1)OCO2`: the activity turned out to be 83% in test [1] and 74.1% in test [2].

As to `O=C(Nc1ccc(O)cc1)c1ccc(NC(=O)c2cccs2)cc1`, the results for the activity in test [1] and in test [2] were 85.2% and 84.8%, respectively.

Consider `O=C(Nc1nc2cc3c(cc2s1)OCCO3)c1cccs1`, for which the activity amounted to 66.6% in test [1] and 64.6% in test [2].

For the origin of these results see PubChem BioAssay.
